Source: PubChem BioAssay (National Center for Advancing Translational Sciences (NCATS))
TDP1 cell noCPT = qHTS for Inhibitors of human tyrosyl-DNA phosphodiesterase 1 (TDP1): qHTS in cells in absence of CPT | DT40 Tdp1-/- hTDP1 cells, no CPT, ATP luminescence, 48 h | Potency, µM (titrated, usually from 46.2 µM), most hits filed as inhibitors | 420,000 compounds, 15% hits | AID 686978, 2013; further: nearly all actives have a fitted effect of over 55% in size
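Chicken DT40 Tdp1-/- cells complemented with human TDP1, screened without camptothecin (DMSO vehicle only), 400 cells/well. Compounds pin-transferred, cells incubated at 37 °C for at least 48 hr. Growth read as ATP-dependent luminescence (CellTiter-Glo, 30 min at RT).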
ClpP mod = qHTS Assay for Activators of ClpP; ATP-dependent Clp protease proteolytic subunit (Bacillus subtilis (strain 168)), P80244; purified B. subtilis ClpP, FRET peptide cleavage, 20 min; Potency, µM (series often up to 57.5 µM); 340,000 compounds, 1.9% hits; AID 651965, 2013; active means well fitted falling curve with a large enough effect; inconclusive means small, poorly fitted or top-dose-only effect; inactive means no such curve, though single readings can be large or run the other way; further: the source files actives as falling curves though it sought activators and does not explain the sign; nearly all actives have a fitted effect of over 65% in size
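ClpP 10 microg/mL final, pH 8 Tris/KCl buffer with BSA, glycerol, Tween-20; compound pinned in; FRET-FV substrate; RT 20 min; Ex320/Em430; ΔFRET vs ADEP 5.8 microM, DMSO, no enzyme.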
TDP1 cell CPT = qHTS for Inhibitors of human tyrosyl-DNA phosphodiesterase 1 (TDP1): qHTS in cells in presence of CPT; chicken DT40 Tdp1-/-;hTDP1 cells + 20 nM CPT, ATP luminescence, 48 h; AID 686979, 2013; Potency, µM (highest dose often 46.2 µM), actives largely listed as inhibitors; 420,000 compounds, 12% hits; further: nearly all actives have a fitted effect of over 55% in size
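Cell growth measured by CellTiter-Glo luminescence after a minimum 48 h, 37 C compound exposure with 20 nM CPT in Tdp1-knockout DT40 cells stably expressing hTDP1, seeded 400/well; qHTS titration format.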
TDP1 block = qHTS Assay for Inhibitors of Tyrosyl-DNA Phosphodiesterase (TDP1); Tyrosyl-DNA phosphodiesterase 1 (Homo sapiens), Q9NUW8; AID 485290, 2010; 350,000 compounds, 0.28% hits; recombinant TDP1, AlphaScreen DNA substrate cleavage; Potency, µM (doses to about 130 µM), usual class: inhibitors; further: nearly all actives have a fitted effect of over 40% in size
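Recombinant human Tdp1 (E. coli-expressed, 1 nM final) preincubated with compounds 15 min at room temperature, then 5'-biotin/3'-phosphotyrosine-FITC DNA substrate (15 nM final) added for 5 min. AlphaScreen beads (10 ug/ml final) added 10 min; cleavage lowers signal.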
Numbers stand for hits; - = inactive; ? = inconclusive; . = no result given; [ ] = dose if it differs, or a comment. Most compounds without a hit are left out; they make up all but 17% or so of the library. Unless noted, the call rests on the fitted dose curve; in most records, active means well fitted curve in the direction sought with a large enough effect; inconclusive means small, poorly fitted or top-dose-only effect, or another doubt; inactive means no such curve, though single readings can be large; an effect the other way counts as inactive or inconclusive.

SMILES	TDP1 cell noCPT	ClpP mod	TDP1 cell CPT	TDP1 block
Cc1nc(-c2ccc(S(=O)(=O)N3CCN(C(c4ccccc4)c4ccccc4)CC3)s2)cs1	?	-	?	-
CCCCN(CCCC)S(=O)(=O)c1ccc(NC(=O)Cc2cccs2)cc1	21µM	-	?	-
O=C(NCCC1=CCCCC1)C1CCC(CNc2c(N3CCCC3)c(=O)c2=O)CC1 (configuration not stated)	-	.	-	-
Cc1ccccc1Nc1oc(-c2ccccc2)nc1-c1ccccc1F	.	.	.	-
CC(CC(=O)Nc1ccc2c(c1)c(=O)n(C)n2-c1cccs1)c1ccccc1 (configuration not stated)	12µM	-	13µM	.
CCN(CC)S(=O)(=O)c1cc(NC(=O)c2cc(-c3ccccn3)nc3ccccc23)ccc1C	15µM	-	23µM	-
Cc1ccccc1-c1nc(SCC(=O)NCc2ccco2)c2c(=O)n(C)c(=O)n(C)c2n1	-	-	-	-
Cc1nnc(NC(=O)c2c(-c3ccccc3Cl)noc2C)s1	-	.	-	-
CCCCCc1cc(=O)oc2c(C(CCN3CCCCC3)c3cc(OC)c(OC)c(OC)c3)c(OC)cc(OC)c12 (configuration not stated)	?	-	?	-
CCOc1ccc(CCNC(=O)c2ccc(CS(=O)Cc3ccc(Cl)cc3)o2)cc1OCC (configuration not stated)	15µM	-	?	-
CCN(CC)S(=O)(=O)c1cc(NC(=O)CSc2nccn2C)ccc1C	-	.	-	-
Cc1cc(C)cc(NS(=O)(=O)c2ccc(-c3cc(C)no3)cc2)c1	1.2µM	-	1.3µM	-
Cc1ccc(Cl)cc1N1CCN(C(=O)CCS(=O)(=O)c2ccc3c(c2)NC(=O)CO3)CC1	10.3µM	-	?	-
COc1ccc(CNc2ncnc3sccc23)cc1OC	7.3µM	.	8.2µM	-
COc1cc(NC(=O)c2nc(-c3ccncc3)no2)cc(OC)c1OC	?	-	-	-
COc1ccccc1OCCNc1nc2c(c(=O)n(C)c(=O)n2C)n1C	18.4µM	-	29.1µM	-
O=C(c1cc([N+](=O)[O-])ccc1N1CCOCC1)N1CCOCC1	-	-	-	-
COc1cc2c[n+](C)c3c4ccccc4ccc3c2cc1OC	1.5µM	8.9µM	1µM	.
CN(C(=O)COC(=O)C1CSC2(C)CCC(=O)N12)c1ccccc1 (configuration not stated)	-	28µM	-	-
Cc1ccc2[nH]c(=O)c(CN(Cc3ccc4c(c3)OCO4)Cc3nnnn3Cc3ccco3)cc2c1	?	-	12µM	-
COc1ccc(-n2nnnc2/C=C/Nc2cc(C(F)(F)F)ccc2OC)cc1	?	28.2µM	?	-
CC(O)(c1cccc(F)c1)c1nc(-c2cccc(F)c2)cs1 (configuration not stated)	?	-	?	.
O=C(CN1C2=NCCN2c2ccccc21)C12CC3CC(CC(C3)C1)C2	16.4µM	-	20.6µM	-
O=C(c1ccccc1)N1CCN(c2ccc(NCc3ccc4c(c3)OCO4)cc2)CC1	18µM	-	15µM	-
CCOCCOC(=O)c1[nH]c2c(c1C)C(=O)CC(c1ccc(OC)c(OC)c1)C2 (configuration not stated)	13µM	.	?	.
O=C(NC(=S)NNC(=O)c1ccco1)c1ccc(F)cc1	16µM	-	?	-
O=C1CC(=O)N2N=C(c3ccc([N+](=O)[O-])cc3)SC2=N1	?	-	-	-
COc1ccccc1NC(=O)CCn1c(=S)oc2ccccc21	-	-	-	.
O=C(c1ccc2c(=O)n(CCc3ccccc3)c(=O)[nH]c2c1)N1CCN(c2ccc(Cl)cc2)CC1	18.4µM	-	16.4µM	-
